PK Bst = Pyruvate Kinase; purified pyruvate kinase, luminescence ATP production; ribose 5-phosphate activator present at AC10; Potency, µM; hit rate 1.2% among 51,000; in the data active means potency below about 11 µM; inconclusive means mostly about 12 µM to 25 µM;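 the screen sought inhibitors and activators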;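 further: scaled between full activation by ribose 5 phosphate and full inhibition by luteolin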
GBA mod = Glucocerebrosidase | purified enzyme, resorufin glucoside fluorescence (screen aimed at inhibitors), 20 min | Lysosomal acid glucosylceramidase (Homo sapiens), P04062 | AID 360, 2006 | hit rate 1.1% among 48,000 | Potency, µM; in the data active means potency below about 15 µM; inconclusive means mostly about 16 µM to 33 µM;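 further: the screen sought inhibitors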
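Normal human glucocerebrosidase (0.2 nM final) was assayed with resorufin β-D-glucopyranoside (30 uM final) in 50mM citric acid/KH2PO4, 10mM sodium taurocholate, 0.01% tween-20, pH 5.9. Compounds were titrated; fluorescence (Ex 548, Em 600) read after 20 min at RT.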
Luciferase inh = qHTS Assay for Inhibitors of Firefly Luciferase; hit rate 2.2% among 72,000; purified firefly luciferase, luminescence, 8 min; Potency, µM (doses to about 57.1 µM), inactives show at the highest dose activity change, negative = inhibition, usual class: inhibitors; Luciferin 4-monooxygenase (Photinus pyralis), P08659; active means well fitted inhibition curve with a large enough effect; inconclusive means small, poorly fitted or top-dose-only effect; further: on the % scale 0 is the no-effect control and ±100 the full control effect; nearly all actives have a fitted effect of over 40% in size
Target sequence (P08659 whole entry, looked up): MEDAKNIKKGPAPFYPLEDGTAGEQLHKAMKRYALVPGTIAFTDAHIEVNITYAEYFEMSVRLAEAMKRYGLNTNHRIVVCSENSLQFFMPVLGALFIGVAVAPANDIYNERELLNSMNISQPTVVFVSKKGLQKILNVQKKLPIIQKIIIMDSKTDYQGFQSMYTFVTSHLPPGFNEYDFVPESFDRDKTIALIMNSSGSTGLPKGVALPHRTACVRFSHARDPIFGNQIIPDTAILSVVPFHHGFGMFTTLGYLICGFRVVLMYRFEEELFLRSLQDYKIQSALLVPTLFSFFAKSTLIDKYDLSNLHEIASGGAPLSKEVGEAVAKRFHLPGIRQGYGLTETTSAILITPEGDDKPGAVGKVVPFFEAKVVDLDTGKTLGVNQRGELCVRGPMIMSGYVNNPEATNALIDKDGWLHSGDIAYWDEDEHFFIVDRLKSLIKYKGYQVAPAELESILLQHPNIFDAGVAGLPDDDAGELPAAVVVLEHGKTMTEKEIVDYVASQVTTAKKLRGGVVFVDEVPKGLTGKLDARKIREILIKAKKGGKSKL
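Firefly luciferase (PKLight detection mix) with 10 uM ATP in pH 7.2 imidazole buffer (KCl, MgCl2, Tween 20, BSA). Compounds tested across a concentration series (qHTS). Luminescence read after 8 min at ambient temperature.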
Starred values were filed as active, the others as inactive; i = inactive; ? = inconclusive; . = not tested or not shown; [ ] = remark or other dose. A selection: hits, their analogues and other compounds. The true share with any hit is near 3.4%. Potency means the concentration at half of the fitted maximal effect.

SMILES | PK Bst | GBA mod | Luciferase inh
c1ccc(-c2nc3ccccc3c3nncn23)cc1 | . | >77 | 0%
O=C1c2ccccc2C(=O)C1c1ccncc1 | . | . | 7.9µM*
O[C@@H]1[C@@H](OCc2ccccc2)OC[C@H](O)[C@@H]1O | . | . | 1%[11.4 µM]
COc1ccc(C(=O)NCc2nc3ccccc3[nH]2)cc1OC | . | . | 1%
Cc1ccc(NC(=O)c2ccc3ccccc3n2)nc1 | 6.9* | ? | 6.3µM*
Cc1cc(-c2ccc(N=Nc3ccc4c(S(=O)(=O)O)cc(S(=O)(=O)O)c(N)c4c3O)c(C)c2)ccc1N=Nc1ccc2c(S(=O)(=O)O)cc(S(=O)(=O)O)c(N)c2c1O | . | . | 32µM*
Cc1cccc2c(=O)c(C(=O)N3CCCCCC3)c[nH]c12 | >57 | 6.5* | 5%
Cc1ccc(-c2ccc(SCC(=O)Nc3nonc3C)nn2)cc1 | . | >77 | 7.9µM*
O=C(COc1ccc(Cl)cc1Cl)Nc1ccccn1 | 0.13* | >77 | 0.079µM*
CC(=O)Nc1ccc(OC[C@@H](O)CNC(C)C)cc1 | . | . | -2%
COc1ccc(-c2nc3cnc(Oc4cccc(Cl)c4)nc3n(CCC#N)c2=O)cc1 | . | . | 0%[11.4 µM]
Cc1nnc(NC(=O)c2c(F)c(F)c(F)c(F)c2F)s1 | >57 | ? | 1%
CN(c1cccc(NC(=O)Nc2cccc(Cl)c2)c1)S(C)(=O)=O | ? | >77 | 10µM*
COc1ccccc1-c1cncnc1NCCN1CCOCC1 | . | . | -1%[2.29 µM]
Cc1ccc(S(=O)(=O)O[C@H]2C[C@@H](C(C)(C)C)CC[C@@H]2c2ccccc2)cc1 | . | . | 0%[11.4 µM]
C=CCOc1ccccc1CNCc1cccnc1 | >57 | ? | 2%
CC[C@H](CC[C@H](C)[C@@H]1CC[C@@H]2[C@H]3CC=C4C[C@@H](O)CC[C@]4(C)[C@H]3CC[C@]21C)C(C)C | . | . | -2%[25.5 µM]
COc1ccccc1OCC(=O)Nc1ccccn1 | ? | >77 | 10µM*
Nc1nc2c(s1)CCc1c-2cnn1-c1ccccc1 | 10* | >77 | 7.9µM*
Cc1cccc(-n2ncc3c(N)ncnc32)c1 | . | >77 | -15%
Cc1cc(C(=O)OCC(=O)Nc2cc(C)on2)c2ccccc2n1 | >57 | >77 | -1%
COCCOC(=O)C1=C(C)NC(SCC(=O)NC(C)(C)C)=C(C#N)C1c1ccco1 (stereo not drawn) | >26 | . | -1%[25.5 µM]
Cc1cc(=O)n2[nH]c(-c3ccc(F)cc3)nc2n1 | i | >77 | 13µM*
COc1ccc(NC(=O)CN2CCN(CC(=O)Nc3ccccc3Cl)CC2)cc1Cl | >57 | . | 1%
CCOC(=O)Cc1csc(NC(=O)c2csc3c2CCCC3)n1 | i | >77 | 16µM*
SMILES | PK Bst | GBA mod | Luciferase inh
Cc1noc(C)c1-c1ccc2ncnc(NCc3cccnc3)c2c1 | . | . | 2%[2.29 µM]
Cn1cccc1C(=O)N1CCC2(CCN(Cc3ccc(C#N)cc3)CC2)CC1 | . | . | -3%[11.4 µM]
COc1ccccc1CCn1c(=O)cnc2cncnc21 | . | . | 1%[11.4 µM]
COc1ccccc1-c1nc(NCCc2cnc[nH]2)c2ccccc2n1 | . | . | -3%[2.29 µM]
C=C[C@@]1(C)CC(=O)[C@@]2(O)[C@@]3(C)[C@H](O)CCC(C)(C)[C@@H]3[C@H](O)[C@H](OC(C)=O)[C@]2(C)O1 | . | . | -1%
Cc1c(C(=O)OC2CCCCC2)[nH]c2c1C(=O)CC(C)(C)C2 | >57 | >77 | 1%
Cn1c(=O)c2c(ncn2CCSS(=O)(=O)O)n(C)c1=O | . | . | 4%[11.4 µM]
Cc1ccccc1C(=O)N1CCCN(C(=O)c2ccccc2C)CC1 | >57 | >77 | 1%
O=C(NCCN1CCOCC1)c1cccc(Cl)c1 | >57 | ? | -1%
O=C(OCC(=O)N1CCN(C(=O)c2ccco2)CC1)c1cc(-c2ccc(F)cc2)nc2ccccc12 | 2.1* | >77 | ?
O=c1c2c([nH]c3ccc(Br)cc13)CCCC2 | . | i | -2%
O=C(c1ccco1)N1CCC2(CCCN(C(c3ccccc3)c3ccccc3)C2)CC1 | . | . | 0%[11.4 µM]
N=c1n(CCO)c2ccccc2n1CCOc1ccc(Cl)cc1Cl | . | . | 0%
c1ccc(-n2ncc3c(NCc4cccnc4)ncnc32)cc1 | . | . | -28%
COc1ccccc1N1CCN(Cc2nc(N)nc(Nc3ccc(C)c(Cl)c3)n2)CC1 | >57 | 5.3* | 0%
O=c1[nH]c(CN2CCN(C/C=C/c3ccccc3)CC2)nc2ccccc12 | >57 | >77 | 2%
Cc1cc(N/C=C/C(=O)c2cccc3ccccc23)no1 | 9.3* | . | 0%[25.5 µM]
Cc1ccccc1-c1noc(-c2ccccc2C(=O)N2CCCC2)n1 | >57 | >77 | 0%
COc1ccccc1Nc1nc(N)nc(CN2CCN(c3ccccc3F)CC2)n1 | >57 | 2.4* | 0%
O=S1(=O)N=C(Nc2ccc(N3CCOCC3)cc2)c2ccccc21 | . | >77 | 13µM*
c1ccc(C2Nc3ccccc3-c3nc4ccccc4n32)nc1 (stereo not drawn) | ? | . | 4µM*
O=S1(=O)N=C(Nc2nc3c(s2)CCCC3)c2ccccc21 | 4.5* | >77 | 2.5µM*
O=C(O)c1ccccc1NS(=O)(=O)c1cccc2cccnc12 | 9.1* | >77 | 0%
Cc1cccc(N(CC(=O)NCc2ccccc2)C(=O)Cn2nnc(-c3ccc(C)o3)n2)c1 | >57 | >77 | 1%
CN1CCc2c(cc(O)c(O)c2Cl)[C@H](c2cccc(Cl)c2)C1 | . | . | 2%
SMILES | PK Bst | GBA mod | Luciferase inh
COC(=O)c1ccc(NC(=O)C2CCN(S(C)(=O)=O)CC2)cc1 | >57 | >77 | 5%
O=C(Nc1nnc(C2CCCCC2)s1)c1cccs1 | >57 | >77 | ?
NC(=O)c1c(NC(=O)c2cccs2)sc2c1CCCCCC2 | . | . | 7.9µM*
Cc1ccc(/C=N/n2nnnc2N)o1 | >26 | . | -2%[25.5 µM]
O=C(COc1ccc(Cl)cc1Cl)NCc1ccncc1 | . | . | -7%
CC(C)Oc1ccc2c(=O)c3cc(C(=O)O)ccc3oc2c1 | . | . | -7%
Cc1cc2nc3[nH]c4c(Cl)cc(Cl)cc4c3nc2cc1C | . | . | 1%[11.4 µM]
COc1ccccc1-c1cncnc1NCc1cnc(C)cn1 | . | . | 0%[2.29 µM]
CC[C@H](C(=O)[C@H](C)[C@H](O)[C@H](C)CCc1ccc(C)c(O)c1C(=O)O)[C@H]1O[C@](CC)([C@@H]2CC[C@@](O)(CC)[C@H](C)O2)C[C@H]1C | . | . | 2%[25.5 µM]
O=C(COC(=O)c1cnccn1)c1ccc2c(c1)CCCC2 | . | >77 | 20µM*
C[C@H](O)[C@H](O)[C@@H](O)c1cnc2nc(N)[nH]c(=O)c2n1 | . | . | 0%[11.4 µM]
COc1ccc(NC(=O)N2CCCC3(CCN(C(=O)c4cccc(F)c4)CC3)C2)cc1 | . | . | 1%[11.4 µM]
Cc1cc2c(nc1C)CCCN2C[C@H](C)O/N=C\[C@@H](C)[C@H](OCc1ccccc1)C(C)C | . | . | 1%[11.4 µM]
COc1c(O)ccc2c1CN1CCc3cc4c(cc3[C@@H]1C2)OCO4 | . | . | -5%[11.4 µM]
Nc1nc(SC/C=C\c2ccccc2)c2[nH]cnc2n1 | . | . | 0%[11.4 µM]
Cc1ccccc1-n1nnnc1SCC(N)=O | . | >77 | -34%
CN[C@@H]1[C@H](O)[C@H](NC)[C@@H]2O[C@]3(O)C(=O)C[C@@H](C)O[C@H]3O[C@@H]2[C@H]1O | . | . | -2%[11.4 µM]
OCCNc1nc(N2CCN(Cc3ccccc3)CC2)nc2ccccc12 | . | 13* | -4%
COc1ccc2ccccc2c1/C=C\C(=O)c1ccccc1 | . | . | 1%[11.4 µM]
O=C(O)/C=C\c1ccc(O)c(O)c1 | . | . | 1%[11.4 µM]

Source: PubChem BioAssay
